Among the data in PubChem BioAssay AID1053180 (Broad Institute, 2014) are activation values, retold here.

The structures appear in SMILES notation. Values joined by “and” are separate entries in the source; they are usually repeats but may differ in a detail not shown here. Identical values can stand only once. The campaign covered roughly 9,600 compounds. About 20 (0.2%) were called active. The sample holds actives, similar compounds and a random draw of the others, so the mix is not that of the screen.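 Rule for the calls: active = highest normalized replicate activity of 15 or more, or at least half the replicates reach 15 or more; inactive = neither condition met.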 More than one record can exist for a structure, and the calls need not agree.

A short description of the assay: Pax4 mRNA upregulation in alpha cells – RT-PCR, mouse alpha TC1 cells, single point, primary screen (AID 1053180).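 Note: Pax4 Ct normalized to GAPDH with activation seen as lower delta delta Ct; plate controls were plate neutral control wells for no effect and Pax4 plasmid positive control for full effect.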 As to conditions: Pax4 mRNA qPCR, 6 days, at 10 µM, stronger effect = higher value, 100% = Pax4 plasmid added at qPCR.
As to `C[C@@H]1CN([C@H](C)CO)C(=O)CCCn2nncc2CO[C@@H]1CN(C)Cc1ccccc1C(=O)O`, the activation was -0.0005% (inactive).

For the molecule `COCC(=O)Nc1ccc2c(c1)OC[C@H](C)N(C)C[C@H](C)[C@H](OC)CN(C)C2=O`, the activation is 0% (inactive). In the case of `O=C(NCc1ccccc1)[C@H]1[C@H](CO)[C@H]2Cn3c(cccc3=O)[C@@H]1N2C(=O)Cc1ccccn1`, the activation is 0% (inactive). Consider `CC(C)NC(=O)Nc1ccc2c(c1)C(=O)N([C@H](C)CO)C[C@H](C)[C@@H](CN(C)C(=O)C1CCCCC1)OCCCC[C@H](C)O2`, for which the activation is -0.0015% (inactive). For `CC(C)CN(C[C@H]1N[C@H](CO)[C@@H]1c1ccccc1)C(=O)C1CCCCC1`, the activation was 0% (inactive). Then `C[C@H](CO)N1C[C@H](C)[C@@H](CN(C)Cc2ccc(Oc3ccccc3)cc2)Oc2c(NC(=O)CCC(F)(F)F)cccc2C1=O`, with 0.039% (inactive). In the case of `CN1c2ccc(-c3ccc(C#N)cc3)cc2[C@H]2[C@H](CCN2S(=O)(=O)c2ccc(F)cc2)[C@@H]1CO`, the activation is 0.036% (inactive). With `COc1cccc(-c2ccc(C3[C@@H]4CN(Cc5ccccn5)C[C@H]3N4)cc2)c1` (stereo partly drawn), the activation is 0.0705% (inactive) and 213% (active). On to `CO[C@H](CN(C)Cc1ccc2c(c1)OCO2)[C@H](C)CN(C(=O)Nc1ccc(F)cc1)[C@H](C)CO`, for which the activation was 0.0005% (inactive). In the case of `COc1ccc(CN(C)C[C@@H]2Oc3ccc(NC(=O)Nc4ccc5c(c4)OCO5)cc3CC(=O)N([C@@H](C)CO)C[C@@H]2C)cc1`, the activation is 0.002% (inactive).

With `C[C@@H]1CN([C@@H](C)CO)C(=O)CCCn2nncc2CO[C@H]1CN(C)C(=O)c1cc(-c2ccccc2)on1`, the activation was 0.0055% (inactive).

As to `O=C(Cc1ccccc1)N1CC[C@@H]2[C@@H](CO)Nc3ccc(C#Cc4cccc(F)c4)cc3[C@@H]21`, the activation was 0.0035% (inactive).

For `COc1cccc(-c2ccc3c(c2)[C@@H]2[C@@H](CCN2S(=O)(=O)C2=NC(C)C=N2)[C@H](CO)N3C)c1` (stereo partly drawn), the activation was 0.001% (inactive).

In the case of `CCS(=O)(=O)Nc1ccc2c(c1)C(=O)N(C)[C@@H]1CC[C@H](CC(=O)NC3CCCCC3)O[C@@H]1CO2`, the activation was 0% (inactive).

With `COCC(=O)N1[C@H](CO)[C@@H]2c3ccccc3N(C)C[C@@H]21`, the activation is 0.0025% (inactive). Under `N#C[C@@H]1[C@@H](c2ccccc2-c2ccccc2F)[C@@H](CO)N1C(=O)Cc1ccccc1` stands 0.0105% (inactive); under `COc1ccccc1-c1ccc(C2[C@@H]3CN(Cc4cccc(F)c4)C[C@H]2N3)cc1` (stereo partly drawn), 0.062% (inactive). Take `COc1ccc(CN2[C@@H]3CN(C(=O)NC(C)C)c4ccccc4[C@@H]3[C@@H]2CO)cc1`: the activation was -0.0005% (inactive).

`O=C(C[C@@H]1C[C@@H]2c3cc(NS(=O)(=O)c4ccccc4)ccc3O[C@@H]2[C@H](CO)O1)NCC(F)(F)F`: the activation is 0.001% (inactive). `O=C(C[C@H]1CC[C@@H]2[C@H](COC[C@@H](O)CN2S(=O)(=O)c2cccc(Cl)c2)O1)N1CCOCC1`: the activation was 0% (inactive).

For `C/C=C/c1ccc([C@H]2[C@@H](CO)N3C(=O)CN(Cc4ccc(F)cc4)C[C@H]23)cc1`, the activation was 0% (inactive).

On to `N#C[C@H]1[C@@H](c2ccccc2-c2cccc(F)c2)[C@H](CO)N1C(=O)CN1CCOCC1`, for which the activation was 0.006% (inactive). Then `C[C@@H]1CCCCO[C@@H](CN(C)CC2CCCCC2)[C@H](C)CN([C@H](C)CO)C(=O)c2cc(NS(C)(=O)=O)ccc2O1`, with -0.001% (inactive); and `O=C(C[C@@H]1CC[C@@H]2[C@H](COC[C@@H](O)CN2Cc2cc(F)ccc2F)O1)NCc1ccc(Oc2ccccc2)cc1`, with 0.098% (inactive).

Turning to `COc1ccc(C[C@@H]2CCn3cc(nn3)COC[C@H](C)NC2=O)cc1`, the activation is 0.0005% (inactive). Then `C[C@@H]1CN([C@H](C)CO)C(=O)c2cc(NS(=O)(=O)c3ccccc3)ccc2O[C@@H](C)CCCCO[C@@H]1CN(C)C(=O)C1CCCCC1`, with -0.001% (inactive). For the molecule `O=C(NC1CCCC1)[C@@H]1[C@@H](CO)[C@@H]2Cn3c(ccc(C4=CCCCC4)c3=O)[C@H]1N2CC1CC1`, the activation is 0% (inactive). Then `CC(C)[C@@H]1CCc2cnnn2COC[C@H](Cc2ccccc2)NC1=O`, with -0.0175% (inactive). For the molecule `COc1cccc(C#Cc2ccc([C@H]3[C@H](CO)N4C(=O)CN(C(=O)Cc5cccnc5)C[C@@H]34)cc2)c1`, the activation was 0% (inactive). In the case of `O=C(Nc1ccc(F)cc1)N1[C@@H]2CNc3ccccc3[C@@H]2[C@@H]1CO`, the activation is 0.0065% (inactive). For the molecule `CNC[C@@H]1Oc2cc(C#Cc3ccccc3OC)ccc2S(=O)(=O)N([C@H](C)CO)C[C@H]1C`, the activation is 10.4% (active). As for `O=C(O)[C@H]1[C@H](CO)[C@H]2Cn3c(ccc(-c4cccc(F)c4)c3=O)[C@H]2N1C(=O)c1ccccn1`, the activation is 0.0005% (inactive). Then `O=S(=O)(c1ccc(F)cc1)N1C[C@@H]2N[C@H](C1)C2c1ccc(/C=C/c2ccccc2)cc1` (stereo partly drawn), with 8.33% (active) and 0.035% (inactive). As for `COc1cccc(CN2C[C@@H]3N[C@H](C2)C3c2ccc(-c3ccccc3C)cc2)c1` (stereo partly drawn), the activation is 0.0245% (inactive) and 0.039% (inactive). Consider `Fc1ccccc1-c1ccc(C2[C@@H]3CN(Cc4ccccn4)C[C@H]2N3)cc1` (stereo partly drawn), for which the activation was 0.412% (inactive) and 0.0165% (inactive).

For `CO[C@H]1CN(C)C(=O)c2cc(NC(=O)C3CCCCC3)ccc2OC[C@@H](C)N(C(=O)c2ccccc2)C[C@@H]1C`, the activation was -0.0005% (inactive).

Consider `C/C=C/c1ccc([C@H]2[C@@H](CO)N3C(=O)CN(Cc4ccc(F)cc4)C[C@@H]23)cc1`, for which the activation was 86.9% (active). Take `CC(C)[C@H]1COCn2nncc2CC[C@H](C)C(=O)N1`: the activation was 0.0005% (inactive). Consider `CS(=O)(=O)Nc1ccc2c(c1)[C@@H]1C[C@@H](CC(=O)NCc3cc(F)ccc3F)O[C@H](CO)[C@@H]1O2`, for which the activation was 0.007% (inactive). As to `COc1ccc2c3c(n(C)c2c1)[C@@H](CO)NCC31CCN(CC2CCCCC2)CC1`, the activation is 0.027% (inactive). Under `COc1ccccc1S(=O)(=O)N(C)C[C@@H]1OCc2cn(nn2)CCCC(=O)N([C@H](C)CO)C[C@H]1C` stands 0.001% (inactive). In the case of `C[C@@H]1CCCCO[C@H](CN(C)Cc2ccncc2)[C@H](C)CN([C@@H](C)CO)C(=O)c2cc(NC(=O)Cc3ccccc3)ccc2O1`, the activation is -0.0005% (inactive).

Consider `CN1C(=O)c2cc(NC(=O)c3cscn3)ccc2OC[C@H]2O[C@H](CC(=O)NCc3ccc(Cl)c(Cl)c3)CC[C@@H]21`, for which the activation was 0.0025% (inactive). Then `N#Cc1ccc(-c2ccc([C@@H]3[C@@H]4CN(Cc5cocn5)C[C@H]3N4)cc2)cc1`, with 0.128% (inactive); and `COCC(=O)N1C[C@@H](C)[C@@H](OC)CN(C)C(=O)c2ccc(NC(=O)Nc3cccc(F)c3)cc2OC[C@H]1C`, with -0.0005% (inactive); and `Cc1ccccc1S(=O)(=O)N1C[C@@H]2N[C@H](C1)C2c1ccc(/C=C/c2ccccc2)cc1` (stereo partly drawn), with 0.183% (inactive). Regarding `COc1cc(CN2C[C@@H]3N[C@H](C2)C3c2ccc(-c3ccc(C#N)cc3)cc2)cc(OC)c1` (stereo partly drawn), the activation is 3.96% (inactive) and 9.29% (active). For the molecule `COc1ccc2c3c(n(C)c2c1)[C@@H](CO)N(CC1CC1)CC31CN(C(=O)c2ccc3c(c2)OCO3)C1`, the activation was 8.42% (active). Regarding `C[C@@H]1CN([C@@H](C)CO)C(=O)Cc2cc(NC(=O)C3CCCCC3)ccc2O[C@@H]1CN(C)Cc1ccc(Cl)c(Cl)c1`, the activation was 46.5% (active). With `O=C(c1ccccc1)N1CC(=O)N2[C@H](CO)[C@H](c3ccc(-c4ccccc4)cc3)[C@@H]2C1`, the activation is 0.0005% (inactive). With `O=C(C[C@H]1C[C@H]2c3cc(NS(=O)(=O)c4ccccc4)ccc3O[C@H]2[C@H](CO)O1)N1CCOCC1`, the activation was 0.0015% (inactive).

On to `CO[C@@H](CN(C)Cc1cc(F)ccc1F)[C@H](C)CN(C(=O)Nc1ccc(C(F)(F)F)cc1)[C@H](C)CO`, for which the activation is 0.0205% (inactive).

Take `C[C@H]1CN([C@@H](C)CO)C(=O)c2cc(NS(=O)(=O)c3ccc(F)cc3)ccc2O[C@H]1CN(C)C(=O)Nc1ccccc1`: the activation was 0.002% (inactive). Under `O=C(NC1CCCC1)N[C@H]1C=C[C@H](CC(=O)N2CCOCC2)O[C@H]1CO` stands 0.0045% (inactive). As to `COc1ccc2c3c(n(C)c2c1)[C@H](CO)N(S(=O)(=O)c1ccc(C)cc1)CC31CCN(C)CC1`, the activation was 0.052% (inactive). Take `COc1ccc(S(=O)(=O)N(C)C[C@@H]2Oc3c(NC(=O)c4nc5ccccc5s4)cccc3C(=O)N([C@@H](C)CO)C[C@@H]2C)cc1`: the activation was -0.002% (inactive).

For `COc1cccc(-c2cccc(-c3nc(C(=O)O)cc4c3[C@@H](CCO)N(S(=O)C(C)(C)C)C4)c2)c1` (stereo partly drawn), the activation was 0% (inactive). For `N#Cc1cccc(-c2ccc(C3[C@@H]4CN(Cc5ccccc5)C[C@H]3N4)cc2)c1` (stereo partly drawn), the activation is 2.74% (inactive) and 0.113% (inactive). Regarding `Cc1noc(C)c1S(=O)(=O)N(C)C[C@@H]1Oc2c(NC(=O)c3ccc(-c4nccs4)cc3)cccc2C(=O)N([C@@H](C)CO)C[C@H]1C`, the activation was -0.0005% (inactive). `CC(=O)N1[C@@H]2Cn3c(ccc(-c4cccnc4)c3=O)[C@H]1[C@@H](C(=O)NC1Cc3ccccc3C1)[C@@H]2CO`: the activation was 0% (inactive). `Cc1nc(N2[C@@H](C#N)[C@@H](c3ccccc3)[C@@H]2CO)sc1C`: the activation is 0.0005% (inactive). Turning to `C[C@H](CO)N1C[C@H](C)[C@H](CN(C)Cc2ccc3c(c2)OCO3)Oc2ccc(NS(=O)(=O)c3cn(C)cn3)cc2CC1=O`, the activation was 0.004% (inactive).

For the molecule `CO[C@@H]1CC[C@H]2CCOc3c(C#N)cccc3C(=O)N(C)CCCC(=O)N(C)C[C@H]1O2`, the activation was 0.001% (inactive). In the case of `Cc1ccc(S(=O)(=O)N(C)C[C@@H]2OCCCC[C@@H](C)Oc3ccc(NC(=O)c4ccncc4)cc3C(=O)N([C@@H](C)CO)C[C@H]2C)cc1`, the activation is 0% (inactive). As for `CO[C@H](CN(C)C(=O)C1CCOCC1)[C@@H](C)CN(C(=O)Nc1ccc(C(F)(F)F)cc1)[C@@H](C)CO`, the activation is 0.0085% (inactive).

As for `COCC(=O)N1CCC2(CC1)CN(Cc1ccccc1Cl)[C@H](CO)c1[nH]c3cc(OC)ccc3c12`, the activation is 0.0015% (inactive). Then `C[C@H](CO)N1C[C@H](C)[C@@H](CN(C)C(=O)c2ccc3ccn(C)c3c2)OCc2cnnn2CCCC1=O`, with 0.0015% (inactive); and `N#Cc1cccc(-c2ccc(C3[C@@H]4CNC[C@H]3N4)cc2)c1` (stereo partly drawn), with 0.0045% (inactive); and `C[C@H]1CN([C@@H](C)CO)C(=O)c2cccc(NC(=O)c3cnccn3)c2O[C@@H]1CN(C)C(=O)NC1CCCCC1`, with 0.0055% (inactive). Under `C[C@@H]1CCCCO[C@H](CN(C)C(=O)c2ccncc2)[C@H](C)CN([C@H](C)CO)C(=O)c2cc(NS(=O)(=O)c3cccs3)ccc2O1` stands 0.001% (inactive); under `C/C=C/c1ccc([C@@H]2[C@H](CO)N(C(C)=O)[C@H]2CNC(=O)c2ccccc2)cc1`, 0.0015% (inactive).

`CCC(=O)N1[C@H](CO)[C@@H]2c3ccccc3N(C(=O)Nc3ccc(Cl)cc3)C[C@@H]21`: the activation was -0.0015% (inactive).

`C/C=C/c1ccc(C2[C@@H]3CN(C(=O)Nc4ccc(C(F)(F)F)cc4)C[C@H]2N3)cc1` (stereo partly drawn): the activation was 32.9% (active) and 0.0565% (inactive).
